In PubChem BioAssay (Tox21):
Inconclusive results are not listed. The source made the active and inactive calls. Unless noted, calls follow the shape of the full dose curve.

Key:
[1] = qHTS assay to identify small molecule agonists of the sonic hedgehog signaling (Shh) pathway (AID 1259368);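 also: NIH/3T3-derived 3T3Gli1-Luc cells carrying a stable Gli1-driven firefly luciferase reporter; series mostly up to about 92 µM; nearly all actives have a fitted effect of over 15% in size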
Outline: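 Luminescent signal was taken as a measure of Gli1-controlled luciferase expression in stably transfected NIH/3T3-derived cells that had been treated for 24 hr with compounds delivered in DMSO.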

[2] = qHTS assay to identify small molecule antagonists of the sonic hedgehog signaling (Shh) pathway (AID 1259369); also: nearly all actives have a fitted effect of over 45% in size
Outline: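 Screening used 3T3Gli1-Luc cells at 2,000 per well, compounds delivered in DMSO, and conditioned medium as agonist stimulus; plates incubated 24hr at 37 C and 5% CO2 before a 30min luciferase step.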

[3] = target: Estrogen receptor beta (Homo sapiens) (UniProt Q92731); assay: qHTS assay to identify small molecule agonists of the estrogen receptor beta (ER-beta) signaling pathway (AID 1259377; active = well fitted activation curve with a large enough effect in the signal ratio in the repeat runs, not every such curve was filed as active; the % refers to the signal ratio)
Estrogen receptor beta (Homo sapiens), sequence (Q92731 whole entry, looked up): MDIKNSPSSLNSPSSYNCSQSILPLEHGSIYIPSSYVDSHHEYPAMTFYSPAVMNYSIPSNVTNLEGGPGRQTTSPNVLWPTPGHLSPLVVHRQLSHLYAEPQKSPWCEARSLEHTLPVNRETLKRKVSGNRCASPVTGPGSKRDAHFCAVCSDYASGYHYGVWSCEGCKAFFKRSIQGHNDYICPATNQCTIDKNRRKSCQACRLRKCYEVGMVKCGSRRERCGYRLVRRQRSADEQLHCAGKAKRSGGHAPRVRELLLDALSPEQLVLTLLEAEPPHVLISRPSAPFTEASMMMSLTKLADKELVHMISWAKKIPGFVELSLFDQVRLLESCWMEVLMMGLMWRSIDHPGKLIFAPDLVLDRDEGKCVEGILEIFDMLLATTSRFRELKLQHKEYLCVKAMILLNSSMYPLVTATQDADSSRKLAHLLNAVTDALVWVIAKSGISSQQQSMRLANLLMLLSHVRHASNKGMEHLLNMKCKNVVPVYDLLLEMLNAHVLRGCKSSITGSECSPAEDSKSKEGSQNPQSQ
Outline: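 Read-out: beta-lactamase FRET fluorescence. Cell line: ER-beta-UAS-bla HEK293T in 2% charcoal-stripped FBS. Exposure: 16 hr at 37C. Substrate step: 2 h at room temperature.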

[4] = target: Estrogen receptor beta (Homo sapiens) (UniProt Q92731); assay: qHTS assay to identify small molecule antagonists of the estrogen receptor beta (ER-beta) signaling pathway (AID 1259378; active = well fitted inhibition curve with a large enough effect in the signal ratio in the repeat runs, not every such curve was filed as active; the % refers to the signal ratio)
Outline: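 Antagonist mode: compounds added to beta-lactamase reporter HEK293T ER-beta-UAS cells stimulated with E2 (1nM final), 16 hr at 37C. LiveBLAzer B/G FRET substrate, 2 hours room temperature, fluorescence read-out.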

[5] = qHTS assay to identify small molecule agonists of the androgen receptor (AR) signaling pathway in the presence of an antagonist - cell viability counter screen (AID 1259379; active = well fitted curve in the direction sought with a large enough effect in the repeat runs; an effect the other way counts as inactive or inconclusive;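 also: MDA-kb2 human breast cancer cells carrying an MMTV luciferase reporter; series mostly up to about 92 µM; nearly all actives have a fitted effect of over 25% in size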)
Outline: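 In MDA-kb2 cells (human breast carcinoma, MMTV-luciferase), compounds at 15 concentrations plus 3.0uM nilutamide; 16 hr, 37C, 0% CO2; CellTiter-Fluor fluorescence read for viability.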

[6] = qHTS assay to identify small molecule agonists of the estrogen receptor beta (ER-beta) signaling pathway - cell viability counter screen (AID 1259380; active = well fitted curve in the direction sought with a large enough effect in the repeat runs; an effect the other way counts as inactive or inconclusive; also: nearly all actives have a fitted effect of over 30% in size)
Outline: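 Viability of ER-beta-UAS-bla HEK293T cells was determined by CellTiter-Glo luminescence following 16 hr treatment with test compounds at 37C.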

[7] = qHTS assay to identify small molecule antagonists of the estrogen receptor beta (ER-beta) signaling pathway - cell viability counter screen (AID 1259382; active = well fitted curve in the direction sought with a large enough effect in the repeat runs; an effect the other way counts as inactive or inconclusive;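 also: HEK293T cells carrying ER-beta-UAS-bla reporter stimulated with estradiol; series mostly up to about 92 µM; nearly all actives have a fitted effect of over 55% in size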)
Outline: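 Tox21 10K library tested in qHTS format on ER-beta-bla HEK293T cells stimulated with 1nM E2; 16 hr treatment at 37C. Same-well CellTiter-Glo luminescence served as the cell viability measure.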

[8] = target: Estrogen receptor (Homo sapiens) (UniProt P03372); assay: qHTS assay to identify small molecule agonists of the estrogen receptor alpha (ER-alpha) signaling pathway in the presence of an antagonist (AID 1259383); also: top concentration of the series differs between compounds; nearly all actives have a fitted effect of over 15% in size
Estrogen receptor (Homo sapiens), sequence (P03372 whole entry, looked up): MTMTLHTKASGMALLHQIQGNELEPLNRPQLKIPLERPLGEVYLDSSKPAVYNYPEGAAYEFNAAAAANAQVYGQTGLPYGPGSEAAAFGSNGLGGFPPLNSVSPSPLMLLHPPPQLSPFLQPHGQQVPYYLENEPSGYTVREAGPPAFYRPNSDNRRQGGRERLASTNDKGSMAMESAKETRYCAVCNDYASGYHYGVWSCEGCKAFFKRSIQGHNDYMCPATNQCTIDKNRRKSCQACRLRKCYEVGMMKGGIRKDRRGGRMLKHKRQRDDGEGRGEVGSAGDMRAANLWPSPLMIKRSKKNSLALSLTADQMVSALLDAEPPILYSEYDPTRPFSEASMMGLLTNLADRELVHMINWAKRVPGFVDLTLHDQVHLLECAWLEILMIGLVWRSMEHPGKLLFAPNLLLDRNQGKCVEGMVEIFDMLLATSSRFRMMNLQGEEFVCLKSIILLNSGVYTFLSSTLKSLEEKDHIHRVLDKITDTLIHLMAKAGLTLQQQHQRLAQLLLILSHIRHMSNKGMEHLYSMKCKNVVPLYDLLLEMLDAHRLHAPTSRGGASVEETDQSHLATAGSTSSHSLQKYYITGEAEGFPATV
Outline: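 In VM7Luc4E2 cells, 4,000 per well, compounds at 15 concentrations were co-incubated 22hr at 37C with 10.0nM final ICI-182,780. Luminescence from the stably transfected 4×ERE-luciferase reporter was recorded 30min after ONE-Glo addition.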

[9] = qHTS assay to identify small molecule agonists or antagonists of the thyroid stimulating hormone receptor (TSHR) signaling pathway - wild type cell line counter screen (AID 1259384)
Outline: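 Counter screen in untransfected Hek293: compounds (15-point titration, triplicate) plus phosphodiesterase inhibitor Ro20-1724 added after 18 h plating; 30 min RT. Intracellular cAMP via competitive d2/cryptate immunoassay, 1 h incubation.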

[10] = target: Androgen receptor (Homo sapiens) (UniProt P10275); assay: qHTS assay to identify small molecule agonists of the androgen receptor (AR) signaling pathway in the presence of an antagonist (AID 1259381); also: nearly all actives have a fitted effect of over 15% in size
Androgen receptor (Homo sapiens), sequence (P10275 whole entry, looked up): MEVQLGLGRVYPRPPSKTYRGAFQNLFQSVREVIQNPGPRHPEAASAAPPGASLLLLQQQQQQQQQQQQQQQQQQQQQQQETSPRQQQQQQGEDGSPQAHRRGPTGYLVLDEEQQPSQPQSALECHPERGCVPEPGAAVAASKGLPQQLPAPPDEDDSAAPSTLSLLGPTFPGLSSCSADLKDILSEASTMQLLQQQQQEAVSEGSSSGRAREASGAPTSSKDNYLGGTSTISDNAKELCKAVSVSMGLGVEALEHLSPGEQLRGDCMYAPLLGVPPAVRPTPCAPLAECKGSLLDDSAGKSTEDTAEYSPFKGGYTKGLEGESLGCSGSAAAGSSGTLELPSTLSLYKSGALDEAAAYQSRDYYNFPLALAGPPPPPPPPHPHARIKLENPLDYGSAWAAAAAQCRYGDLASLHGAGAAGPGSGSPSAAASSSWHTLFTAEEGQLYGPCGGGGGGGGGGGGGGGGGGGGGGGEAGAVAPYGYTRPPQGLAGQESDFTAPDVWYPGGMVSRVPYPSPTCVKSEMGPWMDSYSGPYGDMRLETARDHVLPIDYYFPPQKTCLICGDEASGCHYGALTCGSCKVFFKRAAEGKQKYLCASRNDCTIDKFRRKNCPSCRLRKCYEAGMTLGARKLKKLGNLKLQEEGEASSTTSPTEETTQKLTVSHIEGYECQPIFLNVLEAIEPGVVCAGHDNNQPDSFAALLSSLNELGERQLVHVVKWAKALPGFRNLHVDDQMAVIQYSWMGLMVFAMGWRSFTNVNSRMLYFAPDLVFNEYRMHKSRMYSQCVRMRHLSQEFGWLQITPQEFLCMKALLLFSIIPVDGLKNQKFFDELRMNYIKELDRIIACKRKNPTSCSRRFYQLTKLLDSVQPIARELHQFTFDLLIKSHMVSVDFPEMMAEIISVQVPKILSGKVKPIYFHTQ
Outline: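 Here, 15-concentration compound series were pin-transferred onto MDA-kb2 MMTV-luciferase cells already dosed with nilutamide (3.0uM final). After 16hr at 37C, ONE-Glo was added and luminescence read 30min later at room temperature.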

Measured: Potency

COc1ccc(/C(C)=C/C(=O)O)c(OC)c1
not listed: [10]
inactive: all other assays above

CCOC(OCC)OCC
not listed: [10]
inactive: all other assays above

O=C(O)c1cc(C(=O)O)c(C(=O)O)cc1C(=O)O
not listed: [9]
inactive: all other assays above

C=CCCC
not listed: [8] | [9] | [10]
inactive: all other assays above

CC(=O)OCC(=O)[C@@]1(O)CC[C@H]2[C@@H]3CCC4=CC(=O)C=C[C@]4(C)[C@@]3(F)[C@@H](O)C[C@@]21C
not listed: [8] | [10]
inactive: all other assays above

COC(=O)c1cc(Cl)ccc1[N+](=O)[O-]
not listed: [10]
inactive: all other assays above

CCCOC(C)=O
not listed: [7] | [8]
inactive: all other assays above

CCOc1ccc2c(c1)C(C)CC(C)(C)N2 (centres undefined)
not listed: [8]
inactive: all other assays above

CCCCCCCCS
not listed: [9] | [10]
inactive: all other assays above

CCCCCCCCCCCC(=O)OCC
not listed: [10]
inactive: all other assays above

C/C(=C(\CCO)SS/C(CCO)=C(\C)N(C=O)Cc1cnc(C)nc1N)N(C=O)Cc1cnc(C)nc1N
not listed: [10]
inactive: all other assays above

CC(=O)CC/C=C(\C)CC/C=C(\C)CC/C=C(\C)CCC=C(C)C
inactive: [1] | [2] | [3] | [4] | [5] | [6]

C[C@@H](O)[C@H]1C(=O)N2C(C(=O)O)=C(S[C@@H]3CN[C@H](CNS(N)(=O)=O)C3)[C@H](C)[C@H]12
not listed: [10]
inactive: all other assays above

CCCCCCCCCCCCCCCCC(=O)O
not listed: [8]
inactive: all other assays above

CCC(=O)O[C@@H]1C[C@H]2CC[C@]1(C)C2(C)C
not listed: [8] | [9] | [10]
inactive: all other assays above

O=C(c1ccco1)N1CCNCC1
inactive: all assays above

CC1(C)CC(O)CC(C)(C)N1[O]
not listed: [10]
inactive: all other assays above

CCCC(=O)OCc1ccccc1
not listed: [10]
inactive: all other assays above

O=C(OC1C[C@H]2CC[C@@H](C1)[N+]21CCCC1)C(O)(c1ccccc1)c1ccccc1 (some centres undefined)
not listed: [8]
inactive: all other assays above

O=C1OC(=O)C2CC=CCC12 (centres undefined)
not listed: [8] | [10]
inactive: all other assays above

O=C(O)c1ccccc1-n1cc(C(=O)O)c(=O)c2cc(Nc3c(F)cc(F)cc3Cl)c(Cl)cc21
not listed: [10]
inactive: all other assays above

CC(C)Cc1nccs1
not listed: [8] | [10]
inactive: all other assays above

O=C(O)c1ccc(O)c(O)c1
inactive: all assays above

CC(O)CN (centres undefined)
not listed: [10]
inactive: all other assays above

CC(C(=O)O)c1ccc2c(c1)Cc1cccnc1O2 (centres undefined)
not listed: [7] | [8]
inactive: all other assays above

Cc1ccc2c(Cl)cc(Cl)c(O)c2n1
inactive: all assays above
